Among all 69,000 compounds or so, about 8,600 (12%) showed an effect of 50% or more. The full list was thinned out, with strong results kept by preference.
These compounds were tested on Plasmodium berghei (assay: Screen against P. berghei liver stage (PbLuc), transformed with Luciferase, at 10uM). Conditions: tested at 10 uM.
Assay type: functional, HepG2

Structure (SMILES) | INHIBITION
O=C(CSC1CCCC1)N1CCN(C(=O)C2CC2c2ccccc2)CC1 (stereo unspecified) | 46.4%
CCC(=O)N1CCCN(c2cncc(-n3nc(C)cc3C)n2)CC1 | 13.2%
Cc1nc(CN2CCCC(Cn3cncn3)C2)nc2ccccc12 (stereo unspecified) | 29.95%
CCCNC(c1cccnc1)c1ccc(F)cc1F (stereo unspecified) | 12.9%
CC(C)(C)OC(=O)N1CCN(c2cccnc2)CC1C(=O)O (stereo unspecified) | 20.2%
CCC(NC1CSCCSC1)c1ccc(S(C)(=O)=O)cc1 (stereo unspecified) | 29.4%
Cn1c(=O)oc2cc(S(=O)(=O)N3CCCCC3)c(Cl)cc21 | 30%
Cc1nn(-c2ccccc2)c2nc(C(C)(C)CN3CCN(C)CC3)[nH]c12 | 8.08%
Cn1cccc1C(=O)N1C[C@H]2CN(Cc3cccs3)C[C@H]2C1 | 14.9%
Cc1cc2nc(C(C)C)cc(N(C)CC3CCCN3C)n2n1 (stereo unspecified) | 33%
COCCOc1ccc(NC(=O)C2CC(=O)N(C3CC3)C2)cn1 (stereo unspecified) | 4.71%
CC(C)(C)c1cc(=O)[nH]c(-c2ccccc2CN2CCCCCC2)n1 | -7.65%
O=C(NCc1nncn1-c1ccccc1)C1CC1 | -21.8%
COC(=O)C(CO)NC(=O)c1cn(Cc2ccccc2F)nn1 (stereo unspecified) | -4.4%
COCC(=O)NC(C)c1cccc(Br)c1 (stereo unspecified) | -60.9%
Cc1[nH]/c(=N\C(=O)c2csc(NCC(C)C)n2)sc1C | 89.6%
NC(=O)Cn1c(CO)cnc1SCc1ccccc1Cl | -4.01%
Cc1ccc(-n2c(O)cc(C)c(C#N)c2=O)c(C)c1 | -8.66%
CCOCC1CN(Cc2ccc(F)cc2)Cc2nn(CC3CC3)cc21 (stereo unspecified) | 5.96%

Structure (SMILES) | INHIBITION
CC(C)c1noc(-c2ccc(NC(=O)NCC(O)C(C)C)cc2)n1 (stereo unspecified) | -132%
CCN(C)c1ncnc2c1CCN(C(=O)N1CCCC1)CC2 | -21.3%
COCCc1noc(CN(C)c2nc(C)nc(C)c2C)n1 | 47.6%
Nc1cc(N2CCCC(COc3ccc(F)cc3)C2)nc(N)n1 (stereo unspecified) | 79.5%
CN1CCCN(C(=O)c2nc3c(o2)CN(C(=O)c2cccnc2)C3)CC1 | 1.9%
COC(=O)CC1CCCCN1CC(=O)Nc1cc(F)ccc1F (stereo unspecified) | 47.2%
COc1cccc(-c2noc(C3CCN(Cc4ccccc4F)C3)n2)c1 (stereo unspecified) | 84.2%
CN(C)C(=O)CCNC(=O)NCc1ccc(Br)cc1Cl | 47.6%
CC(C)(C)Nc1c(C2CCN(C(=O)C3CC3)CC2)nc2ccccn12 | 26.355%
O=C(Nc1ccccc1)N1CCc2nc(C(=O)N3CCCC3)sc2CC1 | 89.1%
O=C(Nc1ccccc1)[C@H]1C[C@H]2CN(S(=O)(=O)c3ccccc3)C[C@@H]1O2 | 5.96%
Cc1occc1C(=O)N1CCCC2(CCN(c3ccccc3)C2=O)C1 (stereo unspecified) | -54.5%
CC(C)c1nnc2n1CCN(Cc1ncc(-c3ccccc3)o1)C2 | 38.85%
Cc1nc(-c2ccccc2)sc1CSCCS(C)(=O)=O | 20.1%
CCc1[nH]ncc1C(=O)N1CCOC(c2nc(C)n[nH]2)C1 (stereo unspecified) | 25.6%
Cn1cc(CNC2CCc3c(ccc(=O)n3Cc3cccnc3)C2)cn1 (stereo unspecified) | 55.7%
CCNC(=O)Cc1ccc(NC(=O)NC(CC)c2ccncc2)cc1 (stereo unspecified) | 4.15%
COCCc1noc(C2CCCN(c3ncnc4c3CCC4)C2)n1 (stereo unspecified) | 78.8%
COc1ccc(CN2CC(O)CN(C(=O)OCC(C)(C)C)CC2=O)cc1 (stereo unspecified) | -15.6%

Structure (SMILES) | INHIBITION
COc1cc(OC)cc(C2(O)CCN(Cc3ncc(C)o3)CC2)c1 | 50.9%
CC(C)(C)C(O)CN1CCN(C(=O)c2cccc3[nH]ncc23)CC1 (stereo unspecified) | 69.8%
COc1cnc(C2(O)CCN(C(=O)c3cccnc3)CC2)c(OC)n1 | 60.8%
Cc1ccc(CN(Cc2ccncc2)C2CCN(C)CC2)s1 | -6.73%
COc1ccccc1OCCC(=O)N1CCCC1Cn1cccn1 (stereo unspecified) | 33.3%
CC(C)C(NC(=O)Cc1ccccc1)C(=O)NCc1ccc(O)nc1 (stereo unspecified) | 0.991%
CC(=O)N1CCN(CCNc2snc(Cl)c2C#N)CC1 | -4.93%
COc1ccccc1CNC(=O)c1ccccc1-n1cnc(CN)c1 | -1.85%
COc1ccc(CCCC(=O)NCc2c(C)noc2C)cc1F | 29.3%
CC(C)Oc1ncccc1CNC(=O)Nc1ccccn1 | -17.6%
CN1CCc2[nH]cnc2C12CCN(Cc1ccc3nsnc3c1)CC2 | 33.4%
O=C1CC[C@H]2[C@H](CCN2C(=O)C2CCCO2)N1Cc1ccncc1 (stereo partly specified) | 8.69%
Cc1cc(C(=O)N2CC[C@H]3[C@@H]2CCC(=O)N3c2ccccc2)no1 | 53.9%
Cc1cccc(N2CCOCC3(C2)CN(c2cncnc2)C(=O)CO3)n1 (stereo unspecified) | 33.5%
Cc1cc(C)c2c(c1)NC(=O)C2CC(=O)O (stereo unspecified) | 27.6%
c1ccc(C(Cn2cnnc2)N2CCOCC2)nc1 (stereo unspecified) | 70.4%
CN1C(=O)C2(CCN(C(=O)c3ccccc3)CC2)c2cc(F)ccc21 | 39.4%
O=C(C[C@@H]1COC[C@H]2CN(CC3CC3)C[C@@H]12)N1CCCCO1 | 16.9%

— ChEMBL document CHEMBL4513216, “Probing the Open Global Health Chemical Diversity Library for Multistage-Active Starting Points for Next-Generation Antimalarials” (ACS Infect Dis, 2020)
